Source: PubChem BioAssay AID1159580 (chemical genetic matrix, 2015)
The campaign covered roughly 5,500 compounds. About 2,000 (36%) were called active. Another 18% or so got no clear call; they are omitted. Cut-off read from the data, not from the text of the source: active = normalized growth mostly below about 0.91 (no sharp cut-off); inconclusive = no clear call, values can overlap the other calls; inactive = mostly above about 0.92. The list shows a part of the results.

Assay: chemical genetic growth profiling, strain panel (AID 1159580);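 note: tested at 20 µM; growth read once vehicle control cultures reached saturation at 30 °C; 1 = growth at the plate median or of vehicle wells; lower values mean less growth of the strain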
Conditions: growth OD

Measured: normalized growth

O=c1[nH]cnc2c1ncn2C1O[C@H](CO)[C@@H](O)[C@H]1O (some centres undefined)
inactive: S. cerevisiae deletion strains, locus YJR075W, strain HOC1, stronger effect = lower value 1.01 | S. cerevisiae deletion strains, locus YKL009W, strain mrt4, stronger effect = lower value 0.979 | S. cerevisiae deletion strains, locus YKL068W, stronger effect = lower value 1.01 | S. cerevisiae deletion strains, locus YKL085W, strain MDH1 (second series), stronger effect = lower value 0.998 | S. cerevisiae deletion strains, locus YKL085W, strain MDH1, stronger effect = lower value 0.998 | S. cerevisiae deletion strains, locus YKL160W, strain elf1, stronger effect = lower value 0.986 | S. cerevisiae deletion strains, locus YKL190W, strain CNB1, stronger effect = lower value 1 | S. cerevisiae deletion strains, locus YKR001C, strain vps1, stronger effect = lower value 1.06 | S. cerevisiae deletion strains, locus YKR026C, strain gcn3, stronger effect = lower value 0.984 | S. cerevisiae deletion strains, locus YKR091W, strain srl3, stronger effect = lower value 0.986 | S. cerevisiae deletion strains, locus YLL001W, strain dnm1, stronger effect = lower value 1.01 | S. cerevisiae deletion strains, locus YLL026W, stronger effect = lower value 0.993 | S. cerevisiae deletion strains, locus YLL041C, strain sdh2, stronger effect = lower value 1 | S. cerevisiae deletion strains, locus YLR027C, strain aat2, stronger effect = lower value 0.994 | S. cerevisiae deletion strains, locus YLR039C, strain RIC1, stronger effect = lower value 1.04 | S. cerevisiae deletion strains, locus YLR058C, strain SHM2, stronger effect = lower value 0.999 | S. cerevisiae deletion strains, locus YLR102C, strain apc9, stronger effect = lower value 1.04 | S. cerevisiae deletion strains, locus YLR113W, strain HOG1, stronger effect = lower value 0.978 | S. cerevisiae deletion strains, locus YLR221C, strain rsa3, stronger effect = lower value 0.96 | S. cerevisiae deletion strains, locus YLR258W, strain gsy2, stronger effect = lower value 0.99 | S. cerevisiae deletion strains, locus YLR262C, strain YPT6 (second series), stronger effect = lower value 1.02 | S. cerevisiae deletion strains, locus YLR262C, strain YPT6, stronger effect = lower value 1.05 | S. cerevisiae deletion strains, locus YLR268W, strain sec22, stronger effect = lower value 1.05 | S. cerevisiae deletion strains, locus YLR320W, strain mms22, stronger effect = lower value 0.959 | S. cerevisiae deletion strains, locus YLR330W, strain CHS5, stronger effect = lower value 1.01 | S. cerevisiae deletion strains, locus YLR342W, strain FKS1 (second series), stronger effect = lower value 0.996 | S. cerevisiae deletion strains, locus YLR342W, strain FKS1, stronger effect = lower value 0.989 | S. cerevisiae deletion strains, locus YLR357W, strain rsc2, stronger effect = lower value 0.971 | S. cerevisiae deletion strains, locus YLR370C, strain arc18, stronger effect = lower value 0.991 | S. cerevisiae deletion strains, locus YLR371W, strain rom2, stronger effect = lower value 1.01 | S. cerevisiae deletion strains, locus YLR384C, strain iki3, stronger effect = lower value 0.969 | S. cerevisiae deletion strains, locus YLR418C, strain cdc73, stronger effect = lower value 1.01 | S. cerevisiae deletion strains, locus YML016C, strain PPZ1, stronger effect = lower value 1 | S. cerevisiae deletion strains, locus YML032C, strain rad52, stronger effect = lower value 1.01 | S. cerevisiae deletion strains, locus YML120C, strain ndi1, stronger effect = lower value 1.01 | S. cerevisiae deletion strains, locus YML124C, strain tub3, stronger effect = lower value 1.02 | S. cerevisiae deletion strains, locus YMR058W, strain fet3, stronger effect = lower value 0.992 | S. cerevisiae deletion strains, locus YMR078C, strain ctf18, stronger effect = lower value 1.06 | S. cerevisiae deletion strains, locus YMR125W, strain sto1, stronger effect = lower value 1.01 | S. cerevisiae deletion strains, locus YMR129W, stronger effect = lower value 0.997 | S. cerevisiae deletion strains, locus YMR205C, strain PFK2, stronger effect = lower value 0.984 | S. cerevisiae deletion strains, locus YMR223W, strain ubp8, stronger effect = lower value 1.01 | S. cerevisiae deletion strains, locus YMR231W, strain pep5, stronger effect = lower value 0.977 | S. cerevisiae deletion strains, locus YMR263W, strain SAP30, stronger effect = lower value 1 | S. cerevisiae deletion strains, locus YMR307W, strain GAS1, stronger effect = lower value 1.01 | S. cerevisiae deletion strains, locus YNL067W, strain RPL9B, stronger effect = lower value 1.01 | S. cerevisiae deletion strains, locus YNL071W, strain lat1, stronger effect = lower value 1 | S. cerevisiae deletion strains, locus YNL153C, strain GIM3, stronger effect = lower value 0.99 | S. cerevisiae deletion strains, locus YNL183C, strain NPR1, stronger effect = lower value 0.908 | S. cerevisiae deletion strains, locus YNL209W, strain ssb2, stronger effect = lower value 0.995 | S. cerevisiae deletion strains, locus YNL233W, strain BNI4, stronger effect = lower value 1.02 | S. cerevisiae deletion strains, locus YNL248C, strain rpa49, stronger effect = lower value 0.902 | S. cerevisiae deletion strains, locus YNL250W, strain rad50, stronger effect = lower value 1.03 | S. cerevisiae deletion strains, locus YNL271C, strain bni1, stronger effect = lower value 1.04 | S. cerevisiae deletion strains, locus YNL298W, strain CLA4, stronger effect = lower value 1.03 | S. cerevisiae deletion strains, locus YNL307C, strain MCK1, stronger effect = lower value 1.05 | S. cerevisiae deletion strains, locus YNL322C, strain KRE1 (second series), stronger effect = lower value 0.985 | S. cerevisiae deletion strains, locus YNR049C, strain mso1, stronger effect = lower value 0.978 | S. cerevisiae deletion strains, locus YNR052C, strain pop2, stronger effect = lower value 1.02 | S. cerevisiae deletion strains, locus YOL012C, strain htz1 1.16 | S. cerevisiae deletion strains, locus YOL147C, strain pex11, stronger effect = lower value 1.04 | S. cerevisiae deletion strains, locus YOR001W, strain rrp6, stronger effect = lower value 0.994 | S. cerevisiae deletion strains, locus YOR061W, strain CKA2, stronger effect = lower value 1.01 | S. cerevisiae deletion strains, locus YOR069W, strain VPS5, stronger effect = lower value 1 | S. cerevisiae deletion strains, locus YOR070C, strain gyp1, stronger effect = lower value 0.991 | S. cerevisiae deletion strains, locus YOR080W, strain dia2, stronger effect = lower value 0.99 | S. cerevisiae deletion strains, locus YOR083W, strain WHI5, stronger effect = lower value 0.998 | S. cerevisiae deletion strains, locus YOR106W, strain vam3, stronger effect = lower value 1.01 | S. cerevisiae deletion strains, locus YOR136W, strain idh2, stronger effect = lower value 1.02 | S. cerevisiae deletion strains, locus YOR144C, strain elg1, stronger effect = lower value 1.03 | S. cerevisiae deletion strains, locus YOR184W, strain ser1, stronger effect = lower value 1.05 | S. cerevisiae deletion strains, locus YOR231W, strain MKK1, stronger effect = lower value 0.982 | S. cerevisiae deletion strains, locus YOR265W, strain rbl2, stronger effect = lower value 0.984 | S. cerevisiae deletion strains, locus YOR270C, strain vph1, stronger effect = lower value 0.987 | S. cerevisiae deletion strains, locus YOR290C, strain snf2, stronger effect = lower value 1 | S. cerevisiae deletion strains, locus YOR316C, strain cot1, stronger effect = lower value 1.04 | S. cerevisiae deletion strains, locus YPL051W, strain arl3, stronger effect = lower value 0.977 | S. cerevisiae deletion strains, locus YPL055C, strain LGE1, stronger effect = lower value 1.03 | S. cerevisiae deletion strains, locus YPL078C, strain atp4, stronger effect = lower value 1 | S. cerevisiae deletion strains, locus YPL106C, strain sse1, stronger effect = lower value 1.02 | S. cerevisiae deletion strains, locus YPL240C, strain hsp82, stronger effect = lower value 0.984 | S. cerevisiae deletion strains, locus YPL241C, strain CIN2, stronger effect = lower value 1 | S. cerevisiae deletion strains, locus YPL256C, strain CLN2, stronger effect = lower value 0.965 | S. cerevisiae deletion strains, locus YPR119W, strain clb2, stronger effect = lower value 1.06 | S. cerevisiae deletion strains, locus YPR141C, strain kar3, stronger effect = lower value 1.03 | S. cerevisiae deletion strains, locus YPR163C, strain tif3, stronger effect = lower value 1.02 | S. cerevisiae deletion strains, locus YPR167C, strain met16, stronger effect = lower value 1.02 | S. cerevisiae deletion strains, strain wtn01, stronger effect = lower value 1.04 | S. cerevisiae strains, strain wild type, stronger effect = lower value 1.01
